Outcome and AC50 data for 40 compounds are collected here from PubChem BioAssay (EPA / NIEHS).

Active and inactive are the calls of the source. How the source made its calls: active means hit-call score of the fitted dose curve at least 0.9, where 1 is the maximum; inactive means score below 0.9.

A short description of this assay: CCTE_Harrill_HTTr_Apoptosis_MCF7: CCTE's 6-hour Apoptosis Assessment for the High-Throughput Transcriptomics (HTTr) Platform, in MCF-7 cells cultured in DMEM + 10% fetal bovine serum, Harrill Lab (AID 2284011). From the text: This is a cell-based assay that evaluates apoptosis using high content imaging to evaluate activation of caspase-3/7 using the CellEvent Caspase 3/7 Green detection reagent in 384-well format.One of seven assay components measured from the CCTE_Harrill_HTTr_Apoptosis assay. This was part of a full screening experiment. This is a cell-based assay that evaluates apoptosis in MCF-7 cells cultured in DMEM + 10% fetal bovine serum. High content imaging is used to evaluate activation of caspase-3/7 using the CellEvent Caspase 3/7 Green detection reagent. Measurements are taken at 6 hours after chemical dosing in 384-well format.The assay component endpoint CCTE_Harrill_HTTr_Apoptosis_MCF7 was analyzed with bidirectional fitting relation to DMSO as the negative control and baseline of activity. Using a type of viability reporter, gain-of-signal activity can be used to evaluate activation of caspase-3/7 using the CellEvent Caspase 3/7 Green detection reagent to understand changes in apoptosis. To generalize the intended target to other relatable targets, this assay endpoint is annotated to cell cycle, where the subfamily is apoptosis.
Chemicals were tested in MCF7 cells in an eight point dilution series with a six hour exposure duration.
On to `ClC1=C(Cl)C(Cl)(Cl)C(Cl)=C1Cl`, for which the result was inactive.

With `CCN(CC)CCNc1ccc(CNC=O)c2sc3ccc(OC)cc3c(=O)c12`, the result was inactive.

Take `c1ccc2c(c1)Cc1ccccc1-2`: the outcome was inactive.

In the case of `CCCCCCCCCCCCc1ccccc1S(=O)(=O)O`, the outcome was inactive.

Turning to `O=C(O)Cc1cc(I)c(Oc2cc(I)c(O)c(I)c2)c(I)c1`, the outcome was inactive.

Take `COCC(C)OCC(C)O` (stereo not given): the result was inactive.

`O=C(/C=C/c1ccc(O)cc1)CC(=O)/C=C/c1ccc(O)cc1`: the result was inactive.

As for `OCCC(F)(F)C(F)(F)C(F)(F)C(F)(F)C(F)(F)C(F)(F)C(F)(F)C(F)(F)F`, the result was inactive.

On to `CCCCCCCCC(=O)O`, for which the result was inactive.

Turning to `N#C[C@@H]1CC(F)(F)CN1C(=O)CNC1CC2CCC(C1)N2c1ncccn1` (stereo not given in full), the result was inactive.

As to `CC(C)(C)c1cccc(C(C)(C)C)c1O`, the outcome was inactive.

On to `OCCC(F)(F)C(F)(F)C(F)(F)C(F)(F)C(F)(F)C(F)(F)F`, for which the outcome was inactive.

Regarding `CCCCC(CC)COC(=O)CCCCC(=O)OCC(CC)CCCC` (stereo not given), the result was inactive.

`CC(C)CCCCCCOC(=O)CCCCC(=O)OCCCCCCC(C)C`: the result was inactive.

In the case of `C[C@@H]1C[C@H]2[C@@H]3CCC4=CC(=O)C=C[C@]4(C)[C@@]3(F)[C@@H](O)C[C@]2(C)[C@@]1(O)C(=O)COP(=O)(O)O`, the result was inactive.

Turning to `CCC(C)(C)C1CCC(O)CC1` (stereo not given), the result was inactive.

For `CC[C@H](c1ccc(O)cc1)[C@@H](CC)c1ccc(O)cc1`, the result was inactive.

Turning to `Oc1cccc(O)c1`, the result was inactive.

Consider `NC(=O)N(O)[C@@H]1C=C[C@H](Oc2cccc(Oc3ccc(F)cc3)c2)C1`, for which the outcome was inactive.

With `CCOC(=O)CC(O)(CC(=O)OCC)C(=O)OCC`, the result was inactive.

On to `O=C(OCCOCCOC(=O)c1ccccc1)c1ccccc1`, for which the outcome was inactive.

On to `CCCCCCCCOC(=O)CCCCCCCCC(=O)OCCCCCCCC`, for which the outcome was inactive.

Take `Cc1cc(C)c(O)c(C)c1`: the outcome was inactive.

As to `CN1CCN(c2ccccc2/C=C2\SCCN(c3ccc(Cl)c(Cl)c3)C2=O)CC1`, the result was inactive.

Consider `CC(C)(C)CC(C)(C)c1ccc(O)c(-n2nc3ccccc3n2)c1`, for which the result was inactive.

`c1ccc2c(c1)ccc1ccccc12`: the result was inactive.

Take `CCCCCCCCCCCCN1CCCC1=O`: the outcome was inactive.

As to `CC1=C(/C=C/C(C)=C/C=C/C(C)=C/C(=O)O)C(C)(C)CCC1`, the outcome was inactive.

As to `O=C(O)c1ccccc1C(c1ccc(O)cc1)c1ccc(O)cc1`, the result was inactive.

For `CC(=O)NC1(c2cccc(F)c2)CCN(CC[C@@]2(c3ccc(Cl)c(Cl)c3)CN(c3ccccc3)C(=O)CO2)CC1`, the result was inactive.

Turning to `COC(=O)CCCCC(=O)OC`, the result was inactive.

As to `CC(O)C(=O)O` (stereo not given), the result was inactive.

As to `CCCCCCCC(=O)O`, the result was inactive.

Turning to `CC#C[C@]1(O)CC[C@H]2[C@@H]3CCC4=CC(=O)CCC4=C3[C@@H](c3ccc(N(C)C)cc3)C[C@@]21C`, the result was inactive.

Consider `C=C(C)C(=O)OCCC(F)(F)C(F)(F)C(F)(F)C(F)(F)C(F)(F)C(F)(F)F`, for which the outcome was inactive.

Consider `c1ccc2cc3c(ccc4ccccc43)cc2c1`, for which the result was inactive.

On to `CC[C@H](C)[C@@H](C(=O)O)n1sc2ccccc2c1=O`, for which the result was inactive.

As to `CCc1nn(C2CCCCC2)c2cc(C3(C#N)CCC(C(=O)O)CC3)ccc12` (stereo not given), the result was inactive.

With `NC(=O)N1C(=O)C(C(=O)c2cc(Cl)cs2)c2cc(F)c(Cl)cc21` (stereo not given), the result was inactive.

Regarding `Cc1cc(CCN2CCN(c3nsc4ccccc34)CC2)cc2c1NC(=O)CC2(C)C`, the AC50 (commonly the concentration at which the activity in the assay is half-maximal) is 63.6 µM (active).
